Where “and” joins values, the source holds several entries; their conditions need not be identical. Identical values can stand only once. Inconclusive results are not listed. A structure can be active in one record and inactive in another. Calls of active or inactive are those of the source. The calls were made as follows: active = hit-call score of the fitted dose curve at least 0.9, where 1 is the maximum; inconclusive = response in the unintended direction; inactive = score below 0.9.

Here are results for 31 molecules from PubChem BioAssay (EPA / NIEHS).

In assay [1] the target is AR (gene 367) (UniProt P10275). Put plainly: ACEA_AR_antagonist_80hr: ACEA Biosciences xCELLigence Real-Time Cell Analysis on Androgen Receptor Antagonism for Proliferation (AID 2283787).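 Also: 22Rv1 human prostate cancer cells with growth followed by electrical impedance; hits lower the impedance growth signal relative to DMSO.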 The essentials: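 Impedance-based real-time growth of 22Rv1 prostate cells, read 80 h after dosing. Eight concentrations, 1:4 series, top 100 uM final (0.5% DMSO), n = 2; signal decrease scored against DMSO.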
Chain of AR (gene 367) (P10275 whole entry, looked up): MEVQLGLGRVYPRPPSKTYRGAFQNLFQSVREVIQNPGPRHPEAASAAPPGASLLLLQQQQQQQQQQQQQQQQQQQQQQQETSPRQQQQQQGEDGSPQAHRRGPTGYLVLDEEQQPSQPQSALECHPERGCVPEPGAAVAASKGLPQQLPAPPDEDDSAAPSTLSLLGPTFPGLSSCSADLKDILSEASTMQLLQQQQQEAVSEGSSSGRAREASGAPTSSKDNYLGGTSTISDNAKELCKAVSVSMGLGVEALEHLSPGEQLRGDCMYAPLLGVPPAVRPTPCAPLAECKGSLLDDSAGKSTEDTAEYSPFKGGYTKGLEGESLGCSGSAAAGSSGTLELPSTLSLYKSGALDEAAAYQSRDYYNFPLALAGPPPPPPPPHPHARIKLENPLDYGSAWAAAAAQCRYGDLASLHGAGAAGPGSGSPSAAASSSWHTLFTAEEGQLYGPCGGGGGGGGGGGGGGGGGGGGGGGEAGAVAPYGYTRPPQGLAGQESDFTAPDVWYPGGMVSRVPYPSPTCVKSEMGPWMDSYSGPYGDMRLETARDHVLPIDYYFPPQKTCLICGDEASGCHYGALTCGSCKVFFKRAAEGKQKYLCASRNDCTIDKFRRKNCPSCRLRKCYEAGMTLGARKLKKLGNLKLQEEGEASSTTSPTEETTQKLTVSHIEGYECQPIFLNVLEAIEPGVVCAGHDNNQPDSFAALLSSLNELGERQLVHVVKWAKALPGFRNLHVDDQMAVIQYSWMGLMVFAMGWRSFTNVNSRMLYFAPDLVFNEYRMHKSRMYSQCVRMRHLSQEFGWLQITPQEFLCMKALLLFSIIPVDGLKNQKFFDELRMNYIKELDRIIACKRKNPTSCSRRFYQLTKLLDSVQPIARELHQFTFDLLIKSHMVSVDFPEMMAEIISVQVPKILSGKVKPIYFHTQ

Assay [2] in a line: ACEA_ER_AUC_viability: ACEA Biosciences xCELLigence Real-Time Cell Analysis on Estrogen Receptor Agonism for Viability (AID 2283782).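 Also: hit means loss of impedance signal meaning reduced cell growth or viability.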 The essentials:
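Viability endpoint: reduced impedance area under the curve relative to DMSO, recorded by real-time electrode sensing over ~80 h of continuous exposure. Duplicate plates of T47D in hormone-depleted medium; eight concentrations, 1:4 dilutions, 100 uM maximum.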

Assay [3] in a line: ATG_M_06_XSP1: Attagene TRANS-FACTORIAL Multi-Species (XSP1) HepG2 Assay for M06 Transcription Factor (Internal Marker) (AID 2283790). Put shortly:
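This background-control readout tracks M06 reporter mRNA, measured by RT-PCR and capillary electrophoresis. HepG2 cells transiently carrying the GAL4-UAS reporter panel were dosed for 24 h with 3 nM 6-alpha-fluorotestosterone added for partial AR stimulation; increases were scored relative to DMSO.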

The nature of assay [4]: ATG_M_61_XSP1: Attagene TRANS-FACTORIAL Multi-Species (XSP1) HepG2 Assay for M61 Transcription Factor (Internal Marker) (AID 2283797). The essentials: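 Background-control readout: reporter transcripts measured by RT-PCR and capillary electrophoresis 24 h after dosing transiently transfected HepG2 multi-reporter cells, with 3 nM 6-alpha-fluorotestosterone present. Fitted in the positive direction relative to DMSO.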

Assay [5] is described as follows: STM_H9_NormalizedViability: Cytotoxicity Assessment at 120 hours in the Stemina devTOX quickPredict H9 human embryonic stem cell (hESC)-based Assay (AID 2283784). Put shortly: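 Viability endpoint: background-corrected CellTiter-Fluor RFU expressed relative to the 0.1% DMSO mean on each plate. Undifferentiated H9 cells were treated with daily re-dosing and media change, and loss of signal was fitted.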

Assay [6] deals with AR (gene 367) (UniProt P10275). Put plainly: ACEA_AR_agonist_80hr: ACEA Biosciences xCELLigence Real-Time Cell Analysis on Androgen Receptor Agonism for Proliferation (AID 2283783).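 Also: hits increase impedance growth signal above DMSO baseline.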 Put shortly: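 Eight concentrations, 1:4 serial dilution from a 100 uM final top, in biological duplicate. Impedance-based real-time growth of 22Rv1 cells after overnight baseline, recorded hourly and read at 80 hours. Controls: testosterone, MG132, assay media.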

Assay [7] deals with Estrogen receptor beta (Homo sapiens) (UniProt Q92731). Put plainly: ATG_hERb_XSP1: Attagene TRANS-FACTORIAL Multi-Species (XSP1) HepG2 Assay for human Estrogen Receptor (ESR2) (AID 2283788). The method, then:
(§1) ATG_XSP1_multi-species_TRANS is a cell-based, multiplexed assay created by modifying the existing Attagene TRANS-FACTORIAL system to include a panel of nuclear receptors from some or all the following species: human (Homo sapiens), mouse (Mus musculus), frog (Xenopus laevis), zebrafish (Danio rerio), chicken (Gallus gallus), and turtle (Chrysemys picta). The ECOTOX-FACTORIAL format uses HepG2, a human liver cell line, with measurements taken at 24 hours after chemical dosing in a 24-well plate. Xsp1 included 3 nM 6-alpha-fluorotestosterone to partially stimulate the androgen receptor.ATG_hERb_XSP1 is one of 29 assay components measured or calculated from the ATG_XSP1_multi-species_TRANS assay. It is designed to make measurements of mRNA induction, a form of inducible reporter, as detected with fluorescence intensity signals by Reverse transcription polymerase chain reaction (RT-PCR) and Capillary electrophoresis technology.The assay endpoint ATG_hERb_XSP1 was analyzed in the positive analysis fitting direction relative to DMSO as the negative control and baseline of activity. Using a type of inducible reporter, measures of mRNA for gain-of-signal activity can be used to understand the reporter gene at the transcription factor-level as they relate to the gene ER. Furthermore, this assay endpoint can be referred to as a primary readout, because this assay has produced multiple assay endpoints where this one serves a reporter gene function. […]
Human liver HepG2 cells are transiently transfected with multiple reporter transcription units (MRTUs) in 6-well plates using FuGene 6 reagent (Roche; 3 ml FuGene/1 mg DNA). […] A major difference between the CIS and TRANS system is that in CIS activities of endogenous TFs are measured, whereas the TRANS assay evaluates changes in activities of exogenous, chimeric NR-Gal4 proteins. […] The fragments were purified using Qiaquick PCR columns (Qiagen), analyzed on an ABI 3130xL genetic analyzer (Applied Biosystems) with peak positions identified by using a set of X-rhodamine (ROX)-labeled MapMarker1000 molecular weight standards (BioVentures). […]

The nature of assay [8]: ATG_M_19_XSP1: Attagene TRANS-FACTORIAL Multi-Species (XSP1) HepG2 Assay for M19 Transcription Factor (Internal Marker) (AID 2283798). The procedure:
as §1, with “receptor.ATG_M_19_XSP1” for “receptor.ATG_hERb_XSP1”, “technology.This” for “technology.The”, “endpoint, ATG_M_19_XSP1,” for “endpoint ATG_hERb_XSP1”, “Using a type of inducible reporter, measures of mRNA for gain-of-signal activity can be used to understand the reporter gene at the transcription factor-level as they relate to the gene ER.” left out, “secondary” for “primary”, “background control” for “reporter gene”

The target of assay [9] is GAL4 Transcription Factor (Internal Marker), GAL4 (gene 855828) (UniProt P04386). Put plainly: ATG_GAL4_XSP1: Attagene TRANS-FACTORIAL Multi-Species (XSP1) HepG2 Assay for GAL4 Transcription Factor (Internal Marker) (AID 2283789). The procedure: as §1, with “receptor.ATG_GAL4_XSP1” for “receptor.ATG_hERb_XSP1”, “technology.This” for “technology.The”, “endpoint, ATG_GAL4_XSP1,” for “endpoint ATG_hERb_XSP1”, “Using a type of inducible reporter, measures of mRNA for gain-of-signal activity can be used to understand the reporter gene at the transcription factor-level as they relate to the gene ER.” left out, “secondary” for “primary”, “background control” for “reporter gene”
Chain of GAL4 Transcription Factor (Internal Marker), GAL4 (gene 855828) (P04386 whole entry, looked up, the tested form may be a part): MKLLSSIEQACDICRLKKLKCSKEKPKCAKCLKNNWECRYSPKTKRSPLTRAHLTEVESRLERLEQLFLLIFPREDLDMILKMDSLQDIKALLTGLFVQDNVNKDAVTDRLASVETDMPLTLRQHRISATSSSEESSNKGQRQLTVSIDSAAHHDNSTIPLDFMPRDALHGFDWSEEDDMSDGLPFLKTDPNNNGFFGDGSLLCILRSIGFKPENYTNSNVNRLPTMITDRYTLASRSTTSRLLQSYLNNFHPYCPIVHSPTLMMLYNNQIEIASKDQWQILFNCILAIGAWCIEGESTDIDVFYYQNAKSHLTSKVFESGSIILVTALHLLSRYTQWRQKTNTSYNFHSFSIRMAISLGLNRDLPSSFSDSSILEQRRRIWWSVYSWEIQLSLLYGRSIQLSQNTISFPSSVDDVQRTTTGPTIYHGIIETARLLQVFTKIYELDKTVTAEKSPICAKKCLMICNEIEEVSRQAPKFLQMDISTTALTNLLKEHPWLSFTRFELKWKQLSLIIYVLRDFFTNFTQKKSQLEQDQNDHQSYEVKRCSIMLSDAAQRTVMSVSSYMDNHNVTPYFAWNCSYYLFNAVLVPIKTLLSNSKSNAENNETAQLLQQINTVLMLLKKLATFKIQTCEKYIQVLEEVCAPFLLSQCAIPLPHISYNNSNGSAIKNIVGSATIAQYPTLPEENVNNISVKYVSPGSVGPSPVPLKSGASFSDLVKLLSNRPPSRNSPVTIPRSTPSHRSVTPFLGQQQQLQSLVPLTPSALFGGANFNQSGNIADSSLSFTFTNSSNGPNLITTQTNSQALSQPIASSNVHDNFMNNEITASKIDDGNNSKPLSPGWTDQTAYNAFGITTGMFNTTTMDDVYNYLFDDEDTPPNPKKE

Assay [10] concerns turtle Androgen Receptor (AR), gene 101947425. Put plainly: ATG_trAR_XSP1: Attagene TRANS-FACTORIAL Multi-Species (XSP1) HepG2 Assay for turtle Androgen Receptor (AR) (AID 2283786). The essentials: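 Partial androgen stimulation is provided by 3 nM 6-alpha-fluorotestosterone in a multi-species trans-factorial panel expressing a turtle AR–GAL4 fusion in HepG2. After 24 h, reporter mRNA is measured by RT-PCR and capillary electrophoresis and fitted upward against DMSO.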

Chain of Estrogen receptor beta (Homo sapiens) (Q92731 whole entry, looked up): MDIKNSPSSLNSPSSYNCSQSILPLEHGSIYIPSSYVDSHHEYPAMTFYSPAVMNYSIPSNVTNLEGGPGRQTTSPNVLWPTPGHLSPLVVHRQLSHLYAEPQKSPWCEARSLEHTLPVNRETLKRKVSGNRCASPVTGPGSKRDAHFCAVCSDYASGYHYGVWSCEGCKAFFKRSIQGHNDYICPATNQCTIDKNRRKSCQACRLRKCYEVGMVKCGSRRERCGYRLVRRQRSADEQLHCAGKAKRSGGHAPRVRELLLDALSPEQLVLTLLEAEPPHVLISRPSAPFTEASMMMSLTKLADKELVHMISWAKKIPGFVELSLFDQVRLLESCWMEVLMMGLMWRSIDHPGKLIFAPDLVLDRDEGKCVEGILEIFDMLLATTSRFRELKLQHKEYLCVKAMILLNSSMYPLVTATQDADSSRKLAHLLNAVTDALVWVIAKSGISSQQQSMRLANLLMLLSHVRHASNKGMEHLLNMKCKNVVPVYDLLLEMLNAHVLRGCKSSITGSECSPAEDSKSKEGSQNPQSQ

For the molecule `Cc1ccc2ccccc2c1C`, the AC50 in the assay with AR (gene 367) [1] is 16.6 µM (active).
As for `CC(C)(C)c1cc(O)ccc1O`, in assay [2], the AC50 was 9.53 µM (active). Moreover, the call in [3] and in assay [4] was inactive.
Consider `ClCC(Cl)CCl`, for which the result in assay [5] was inactive.
As for `C=C(C)C(=O)[O][Sn]([CH2]CCC)([CH2]CCC)[CH2]CCC`, the figures for the AC50 in [2] and in assay [5] were 1.43 µM (active) and 0.713 µM (active), respectively.
`CC(C)(c1ccc(OCC2CO2)cc1)c1ccc(OCC2CO2)cc1` (centres undefined): in assay [2], the AC50 was 82.5 µM (active). Besides, the molecule was called inactive in the assay with AR (gene 367) [6] and in the assay with AR (gene 367) [1].
Regarding `O=C(Nc1ccc2[nH]ccc2c1)c1cc2cc(F)ccc2n1Cc1cccc(F)c1`, in assay [2], the AC50 is 12.4 µM (active). The result in [5] was inactive.
On to `CCOP(=S)(OCC)Oc1nc(Cl)c(Cl)cc1Cl`, for which the AC50 in [2] was 87.6 µM (active); with AR (gene 367) [1], 74.9 µM (active).
With `COP(=S)(OC)Oc1ccc(Sc2ccc(OP(=S)(OC)OC)cc2)cc1`, in [2], the AC50 is 85.5 µM (active). Further, the molecule was classed as inactive with AR (gene 367) [1].
Regarding `Clc1ccc(COC(Cn2ccnc2)c2ccc(Cl)cc2Cl)cc1` (centres undefined), the AC50 in assay [2] was 21.5 µM (active); with AR (gene 367) [1], 8.61 µM (active).
For the molecule `O=C1C2(Cl)C3(Cl)C4(Cl)C(Cl)(Cl)C5(Cl)C3(Cl)C1(Cl)C5(Cl)C24Cl` (centres undefined), the AC50 is 10.4 µM (active) and 7.76 µM (active) and 8.91 µM (active) in assay [2]; 7.92 µM (active) with AR (gene 367) [1]. Besides, the molecule was classed as inactive (with AR (gene 367) [6]; in assay [5]; in assay [3]; in assay [4]).
In the case of `COP(=O)(OC)OC`, the molecule was classed as inactive (in [2]; in the assay with AR (gene 367) [1]).
`CCN1CCC2(CC1)COc1cc3c(cc12)N(C(=O)c1ccc(-c2ccc(-c4nnc(C)o4)cc2C)cc1)CC3`: the AC50 is 8.01 µM (active) in assay [2], 8.14 µM (active) in assay [5] and 8.66 µM (active) in the assay with AR (gene 367) [1]. For the same molecule, the molecule was classed as inactive with AR (gene 367) [6].
For `CC1(C)CCC(Cc2ccc(Cl)cc2)C1(O)Cn1cncn1` (centres undefined), the concentration at half-maximal activity (AC50) in assay [2] was 74.5 µM (active). The call in [3] and in assay [4] was inactive.
`C[C@H]1CCCC(=O)CCC/C=C/c2cc(O)cc(O)c2C(=O)O1`: the molecule was called inactive with AR (gene 367) [6]. Besides, the AC50 in the assay with AR (gene 367) [1] was 13.9 µM (active).
Take `CCC1(c2ccc(N)cc2)CCC(=O)NC1=O` (centres undefined): the call (in assay [2]; with AR (gene 367) [1]) was inactive.
In the case of `c1cc[c]([Hg][c]2ccccc2)cc1`, the AC50 is 36.3 µM (active) in assay [2] and 21.9 µM (active) with AR (gene 367) [1]. Moreover, the molecule was classed as inactive in the assay with AR (gene 367) [6].
On to `O=c1[nH]c(=O)[nH]c(=O)[nH]1`, for which the outcome (in [2]; with AR (gene 367) [6]; with AR (gene 367) [1]) was inactive.
Take `ClC1(Cl)C2(Cl)C3(Cl)C4(Cl)C(Cl)(Cl)C5(Cl)C3(Cl)C1(Cl)C5(Cl)C24Cl` (centres undefined): the call (in assay [2]; in assay [5]; in the assay with AR (gene 367) [1]) was inactive.
Take `CC(=O)[O][Hg][c]1ccccc1`: the AC50 in assay [2] was 1.32 µM (active); in assay [5] it was 0.387 µM (active); with AR (gene 367) [1] it was 1.21 µM (active).
Consider `COP(=O)(OC)O/C(=C\Cl)c1cc(Cl)c(Cl)cc1Cl`, for which, in assay [2], the AC50 is 58.1 µM (active). In addition, the result (in the assay with AR (gene 367) [1]; in [3]; in assay [4]) was inactive.
Take `CC(C)(C)CC(C)(C)c1ccc(O)cc1`: the AC50 is 21.2 µM (active) and 21.4 µM (active) and 21.5 µM (active) in [2]; 2.74 µM (active) in assay [7]. The molecule was classed as inactive (in the assay with AR (gene 367) [6]; in [3]; in assay [4]; in [8]).
Consider `C=CC(=O)OCCCCCC(C)C`, for which the call in [2] was inactive. Besides, in the assay with AR (gene 367) [6], the AC50 was 50 µM (active).
On to `Cc1ccccc1N`, for which, in assay [2], the AC50 was 0.893 µM (active) and the molecule was called inactive.
With `O=[N+]([O-])c1ccc(O)c([N+](=O)[O-])c1`, the molecule was called inactive (with AR (gene 367) [6]; in assay [5]). In the assay with AR (gene 367) [1], the AC50 is 50 µM (active).
`CC(C)c1cccc(C(C)C)c1O`: in the assay with AR (gene 367) [1], the molecule was called inactive.
With `Cc1ccccc1C(=O)Nc1cccc(OC(C)C)c1`, the result with AR (gene 367) [1] was inactive.
Turning to `O=C(O)C(Cl)(Cl)Cl`, the outcome in assay [2] and in assay [5] was inactive.
On to `CC12CC1(C)C(=O)N(c1cc(Cl)cc(Cl)c1)C2=O` (centres undefined), for which the result in assay [2], in [5], in [7], in [9], in assay [3] and in assay [4] was inactive. The AC50 in the assay with AR (gene 367) [1] was 78.4 µM (active).
Consider `CCC(=O)C(CC(C)N(C)C)(c1ccccc1)c1ccccc1` (centres undefined), for which the AC50 is 36.2 µM (active) in assay [2] and 28.2 µM (active) with AR (gene 367) [1].
On to `C[C@]12CCC(=O)C[C@@H]1CC[C@@H]1[C@@H]2CC[C@]2(C)[C@@H](O)CC[C@@H]12`, for which the AC50 in assay [10] was 0.168 µM (active). The molecule was classed as inactive in [7] and in assay [8].
For `C[C@@H]1C[C@@H]([C@H](O)CC2CC(=O)NC(=O)C2)C(=O)[C@@H](C)C1`, the AC50 in [2] is 522 nM (active) and 1.49 µM (active); in [5], 2.46 µM (active).
